Measurements from PubChem BioAssay (NCATS).
Results filed as inconclusive are left out. Calls of active or inactive are those of the source. Calls follow the shape of the dose curve; as a rule, active = well fitted inhibition curve with a large enough effect; inconclusive = small, poorly fitted or top-dose-only effect; inactive = flat fitted curve, though single readings scatter.

How the values were obtained:
CRL-7250 = normal cell line; assay: Cytotoxic Profiling of Annotated Libraries Using Quantitative High-Throughput Screening (AID 1296008); conditions: Five cell lines viability, CellTiter-Glo ATP luminescence, 48-72 h; max response: stronger effect = lower value; as to max response: % is scaled to controls: 0 for no effect and ±100 for the full control effect
Procedure, shortened: (§1)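 Cytotoxicity was measured as CellTiter-Glo ATP luminescence, read after 10 min at room temperature. Compound treatment of the cells lasted 48 or 72 hr at 37 degrees Celsius in a qHTS format.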

HEK293 = assay: as above; conditions: Five cell lines viability, CellTiter-Glo ATP luminescence, 48-72 h; max response: stronger effect = lower value
Procedure, shortened: as §1

HaCat [1] = assay: as above; conditions: Five cell lines viability, CellTiter-Glo ATP luminescence, 48-72 h; max response: stronger effect = lower value
Procedure, shortened: as §1

KB-3-1 = assay: as above; conditions: Five cell lines viability, CellTiter-Glo ATP luminescence, 48-72 h; max response: stronger effect = lower value
Procedure, shortened: as §1

NIH3T3 = assay: as above; conditions: Five cell lines viability, CellTiter-Glo ATP luminescence, 48-72 h; max response: stronger effect = lower value
Procedure, shortened: as §1

HACAT [2] = assay: qHTS assay to identify novel small-molecules to repurpose for Merkel cell carcinoma treatment (AID 1296009); conditions: MCC and control cell lines, CellTiter-Glo viability, 72 h; at 44.8 µM (top of the series) unless noted
Procedure, shortened: (§2)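 After compound transfer in DMSO, plates were kept 72 hr at 37 degree celsius. Luminescent ATP signal from CellTiter-Glo served as viability measure, normalized against DMSO and no-cell controls.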

HEK293T = assay: as above; conditions: MCC and control cell lines, CellTiter-Glo viability, 72 h; series mostly up to 44.8 µM
Procedure, shortened: as §2
Also: nearly all actives have a fitted effect of over 60% in size.

CC1CC(O)CC(C)(C)C1(O)CCO (stereo unspecified)
inactive: max response (CRL-7250) -5.35% | outcome (HEK293) | outcome (HaCat [1]) | outcome (KB-3-1) | max response (NIH3T3) 0.3% | outcome (HACAT [2]) inactive [at 92 µM] | Potency (HEK293T)

CCCCS(=O)(=O)Nc1ncnc(OCCOc2ncc(Br)cn2)c1-c1ccc(Br)cc1
inactive: max response (CRL-7250) -8.77% | outcome (HEK293) | outcome (HaCat [1]) | outcome (KB-3-1) | max response (NIH3T3) 1.6% | outcome (HACAT [2]) | Potency (HEK293T)

C=C1CCC2C(C)(CO[C@@H]3O[C@H](CO)[C@@H](O)[C@H](O)[C@H]3O)C(O)CCC2(C)C1C(=O)CC1=CCOC1=O (stereo partly specified)
inactive: max response (CRL-7250) -10.6% | outcome (HEK293) | outcome (HaCat [1]) | max response (KB-3-1) 4.59% | max response (NIH3T3) 1.1% | outcome (HACAT [2]) inactive [at 17.4 µM] | Potency (HEK293T)

Cc1cc(C)cc(NC(=O)Cc2ccc(OC(C)(C)C(=O)O)cc2)c1
inactive: max response (CRL-7250) 0.247% | outcome (HEK293) | outcome (HaCat [1]) | outcome (KB-3-1) | max response (NIH3T3) -1.99% | outcome (HACAT [2]) | Potency (HEK293T)

CC(=O)OCC1=C[C@H](O)[C@@H]2C(C(=O)O)=CO[C@@H](O[C@@H]3O[C@H](CO)[C@@H](O)[C@H](O)[C@H]3O)[C@H]12
inactive: outcome (CRL-7250) | outcome (HEK293) | outcome (HaCat [1]) | max response (KB-3-1) -1.91% | outcome (NIH3T3) | outcome (HACAT [2]) inactive [at 17.4 µM] | Potency (HEK293T)

Cc1[nH]cnc1C1CCN(c2nc3cccc4c3n2CCC4=O)CC1
inactive: outcome (CRL-7250) | outcome (HEK293) | outcome (HaCat [1]) | max response (KB-3-1) 2.43% | outcome (NIH3T3) | outcome (HACAT [2]) | Potency (HEK293T)

C=C1C(OC(C)=O)C(=O)C2C(C)(C)C(OC(C)=O)CCC2(C)C1CC(OC(C)=O)/C(C)=C/COC(C)=O (stereo unspecified)
inactive: max response (CRL-7250) 0.124% | outcome (HEK293) | outcome (HaCat [1]) | max response (KB-3-1) -4.48% | outcome (NIH3T3) | outcome (HACAT [2]) inactive [at 17.4 µM] | Potency (HEK293T)

COc1cc(/C=C/CO)ccc1O[C@@H]1O[C@H](CO)[C@@H](O)[C@H](O)[C@H]1O
inactive: max response (CRL-7250) -3.79% | outcome (HEK293) | outcome (HaCat [1]) | max response (KB-3-1) 9.42% | outcome (NIH3T3) | outcome (HACAT [2]) | Potency (HEK293T)

CC(O)C(O)/C=C/C=C/C(=O)O[C@@H]1C=C2COC(=O)[C@]2(O)[C@@]2(C)CCCC(C)(C)C12 (stereo partly specified)
inactive: max response (CRL-7250) 3.05% | outcome (HEK293) | outcome (HaCat [1]) | max response (KB-3-1) 8.55% | outcome (NIH3T3) | outcome (HACAT [2]) inactive [at 17.4 µM] | Potency (HEK293T)

COc1ccccc1[C@@H]1C2=C(CC(C)(C)CC2=O)Nc2n[nH]c(C(F)(F)F)c21
inactive: max response (CRL-7250) 3.92% | outcome (HEK293) | outcome (HaCat [1]) | outcome (KB-3-1) | outcome (NIH3T3) | outcome (HACAT [2]) | Potency (HEK293T)

CC1(C)C[C@H]2C3=CCC4[C@@]5(C)CC[C@H](O[C@H]6O[C@H](C(=O)O)[C@@H](O)[C@H](O)[C@H]6O[C@H]6O[C@H](CO)[C@@H](O)[C@H](O)[C@H]6O[C@@H]6O[C@H](CO)[C@@H](O)[C@H](O)[C@H]6O)[C@](C)(CO)C5CC[C@@]4(C)[C@]3(C)CC[C@@]2(C)[C@H](O[C@@H]2OC[C@H](O)[C@H](OC3O[C@H](CO)[C@@H](O)[C@H](O)[C@H]3O)[C@H]2O)[C@@H]1O (stereo partly specified)
inactive: max response (CRL-7250) 3.94% | outcome (HEK293) | outcome (HaCat [1]) | max response (KB-3-1) 9.85% | max response (NIH3T3) 4.34% | outcome (HACAT [2]) inactive [at 9.27 µM] | outcome (HEK293T) inactive [at 9.27 µM]

CC(=O)C1CCC2(C)C3=C(CCC12C)C1(C)CCC(=O)C(C)(C)C1CC3 (stereo unspecified)
inactive: max response (CRL-7250) -8.18% | outcome (HEK293) | outcome (HaCat [1]) | outcome (KB-3-1) | max response (NIH3T3) -0.504% | outcome (HACAT [2]) | Potency (HEK293T)

C/C=C/C=C/C=C/C(=O)O[C@@H]1[C@@H](OC)C2=C(C(=O)N(C(C)C(=O)O)C2)[C@@]2(C)CCCC(C)(C)[C@H]12 (stereo partly specified)
inactive: max response (CRL-7250) -1.32% | outcome (HEK293) | outcome (HaCat [1]) | max response (KB-3-1) 5.59% | max response (NIH3T3) 0.76% | outcome (HACAT [2]) inactive [at 17.4 µM] | Potency (HEK293T)

O=C(/C=C/c1ccc(O)cc1)OC[C@H]1O[C@@H](OC(=O)/C=C/c2ccccc2)[C@H](O)[C@@H](O)[C@@H]1O
inactive: outcome (CRL-7250) | outcome (HEK293) | outcome (HaCat [1]) | max response (KB-3-1) -1.64% | outcome (NIH3T3) | outcome (HACAT [2]) inactive [at 17.4 µM] | Potency (HEK293T)

CC1CCC2C(C(=O)O)=CC3C(O)C(C)(C)CC123 (stereo unspecified)
inactive: max response (CRL-7250) -11.2% | outcome (HEK293) | outcome (HaCat [1]) | outcome (KB-3-1) | max response (NIH3T3) -3.55% | outcome (HACAT [2]) | Potency (HEK293T)

NC(Cc1c[nH]c2ccccc12)C(=O)NC(CCC(=O)O)C(=O)O (stereo unspecified)
inactive: outcome (CRL-7250) | outcome (HEK293) | outcome (HaCat [1]) | max response (KB-3-1) 5.6% | max response (NIH3T3) 1.77% | outcome (HACAT [2]) | Potency (HEK293T)

CCC[C@@H]1C[C@@H](C(=O)N[C@@H]([C@H]2O[C@H](SC)[C@H](O)[C@@H](O)[C@@H]2O)[C@@H](C)O)N(C)C1
inactive: outcome (CRL-7250) | outcome (HEK293) | outcome (HaCat [1]) | outcome (KB-3-1) | outcome (NIH3T3) | outcome (HACAT [2]) | Potency (HEK293T)

CCc1c(CC(N)=O)c2cc(OCCCP(=O)(O)O)ccc2n1Cc1ccccc1
inactive: max response (CRL-7250) -8.49% | outcome (HEK293) | outcome (HaCat [1]) | outcome (KB-3-1) | max response (NIH3T3) -4.64% | outcome (HACAT [2]) | Potency (HEK293T)
